# Only some compounds are listed: those with a hit (about 19% of all), similar ones and a draw of the others.
# Giardia kill: Giardia lamblia killing | activity change, % at 7.66 µM, hits read low | 0.15% of 340,000 active | Giardia lamblia trophozoite viability | AID 540267; in the data active = activity change below about -80%; inconclusive = between about -30% and that limit;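 also: parasites exposed to compound for two days anaerobically before the ATP read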
#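 Trophozoites 100 cells/well + cpd; 48 hrs, 37 deg C, anaerobic. ATPLite 1-Step added, 15-30 min RT, luminescence read (ATP-based viability).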
# DT40 TDP1 no CPT: qHTS for Inhibitors of human tyrosyl-DNA phosphodiesterase 1 (TDP1): qHTS in cells in absence of CPT | DT40 Tdp1-/- hTDP1 cells, no CPT, ATP luminescence, 48 h | 15% of 420,000 active | Potency, µM (doses to about 46.2 µM), inactives show top-dose activity change, negative = growth inhibition, usual class: inhibitors; also: potency is read from the fitted curve at half-maximal effect; nearly all actives have a fitted effect of over 55% in size
#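 Compound effects on proliferation are scored in DT40 Tdp1-/-;hTDP1 cells in the absence of CPT. ATP levels (CellTiter-Glo luminescence) are recorded after a ≥48 hr, 37 °C incubation.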
# TDP1 inh: blocks human tyrosyl-DNA phosphodiesterase 1; AID 485290; Potency, µM (titrated, usually from 130 µM), for inactives: at the top dose activity change, negative = inhibition, actives largely listed as inhibitors; Q9NUW8; recombinant TDP1, AlphaScreen DNA substrate cleavage; 0.28% of 350,000 active; also: potency is read from the fitted curve at half-maximal effect; nearly all actives have a fitted effect of over 40% in size
# Target sequence (Q9NUW8 whole entry, looked up): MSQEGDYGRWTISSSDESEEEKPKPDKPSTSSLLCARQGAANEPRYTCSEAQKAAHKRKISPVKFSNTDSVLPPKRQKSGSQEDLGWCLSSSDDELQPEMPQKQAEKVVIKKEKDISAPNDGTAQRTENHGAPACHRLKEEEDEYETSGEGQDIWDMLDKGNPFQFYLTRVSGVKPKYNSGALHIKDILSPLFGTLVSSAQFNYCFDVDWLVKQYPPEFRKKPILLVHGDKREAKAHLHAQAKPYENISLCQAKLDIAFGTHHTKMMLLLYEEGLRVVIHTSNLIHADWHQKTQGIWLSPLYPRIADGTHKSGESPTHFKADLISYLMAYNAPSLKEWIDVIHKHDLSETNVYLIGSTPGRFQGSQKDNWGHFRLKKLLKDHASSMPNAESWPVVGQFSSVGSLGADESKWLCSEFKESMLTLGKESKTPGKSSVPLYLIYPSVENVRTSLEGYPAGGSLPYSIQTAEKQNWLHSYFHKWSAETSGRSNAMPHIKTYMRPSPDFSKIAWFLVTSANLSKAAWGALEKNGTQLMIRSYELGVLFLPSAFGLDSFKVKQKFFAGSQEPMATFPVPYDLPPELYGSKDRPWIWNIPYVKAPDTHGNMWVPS
#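 Steps: enzyme plus compound, 15 min RT; add biotin/phosphotyrosine-FITC oligonucleotide (15 nM final), react 5 min; add donor/acceptor beads (10 ug/ml final), 10 min; read AlphaScreen. Tdp1 at 1 nM final.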
# ELG1 DNA repair: ELG1-dependent DNA repair inhibition | HEK293T ELG1-luciferase reporter, luminescence, 16 h; DNA damage induced by 5-fluorouridine | Potency, µM (series often up to 46.1 µM), inactives show at the top dose activity change, negative = inhibition, actives largely listed as inhibitors | 2.3% of 330,000 active; also: potency is read from the fitted curve at half-maximal effect; nearly all actives have a fitted effect of over 55% in size
#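 Cells (2,000 per well) received 5-fluorouridine plus test compound or DMSO and were incubated 16 hr at 37 °C, 5% CO2. Luciferase activity was read by luminescence 30 min after ONE-Glo addition; signal suppression marked inhibition of damage-induced ELG1 function.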
# DT40 TDP1 CPT: DT40-hTDP1 cell growth loss with CPT | chicken DT40 Tdp1-/-;hTDP1 cells + 20 nM CPT, ATP luminescence, 48 h | Potency, µM (highest dose often 46.2 µM), inactives show at the top dose activity change, negative = growth inhibition, actives largely listed as inhibitors | 12% of 420,000 active; also: potency is read from the fitted curve at half-maximal effect; nearly all actives have a fitted effect of over 55% in size
#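 Cell growth measured by CellTiter-Glo luminescence after a minimum 48 h, 37 C compound exposure with 20 nM CPT in Tdp1-knockout DT40 cells stably expressing hTDP1, seeded 400/well; qHTS titration format.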
# IL1B secr inh: inflammasome signaling inhibition, IL-1 beta readout | THP-1 LPS/ATP IL-1B secretion, AlphaLISA, 16 h; active compounds read low | activity change, % at 57.5 µM | 4.7% of 360,000 active | AID 743279; in the data active = activity change below about -50%; inconclusive = mostly about -30% to -49%
#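 Secreted IL-1B measured by AlphaLISA bead assay after 16 h compound exposure of THP-1 cells; compounds (final up to 57.5 uM) added 1 h before LPS (250 ng/mL) and ATP (1.25 mM) stimulation; lower signal means less secretion.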
# Starred values were filed as active, the others as inactive; ? = inconclusive; . = not tested or not shown; [ ] = remark or other dose. Unless noted, calls follow the shape of the dose curve; as a rule, active = well fitted curve in the direction sought with a large enough effect; inconclusive = small, poorly fitted or top-dose-only effect, or another doubt; inactive = no such curve, though single readings can be large; an effect the other way counts as inactive or inconclusive. % is scaled to controls: 0 for no effect and ±100 for the full control effect.
SMILES,Giardia kill,DT40 TDP1 no CPT,TDP1 inh,ELG1 DNA repair,DT40 TDP1 CPT,IL1B secr inh
Cc1ccc(C(=O)NCC(c2ccco2)N2CCc3ccccc32)cc1C (centres undefined),-1.6,16.4µM*,.,?,20.6µM*,-11.7
CCCCC[C@H](O)/C=C/C=C/C/C=C\CCCC(=O)O,.,.,7.5%,.,.,.
CC(C)(C)OC(=O)CNC(=O)c1nc[nH]c1C(=O)N1CCc2ccccc2C1,-25.4,-4.6%,.,-1.3%,-16.8%,7.6
Cc1cccc(Cn2c(C(C)(C)C)cc3cccnc32)c1,2.3,20.6µM*,5.6%,-15.1%,?,-23.3
O=C(C#Cc1ccccc1)c1ccc([N+](=O)[O-])cc1,5.8,0.92µM*,7.0%,-6.9%,0.651µM*,-96.6*
O=C(NCCC1=CCCCC1)c1c(O)nc2ccccn2c1=O,-10.2,14.6µM*,5.8%,?,11.6µM*,57.1
CC(C)(C)OC(=O)N[C@@H](Cc1ccccc1)c1nnc(S(=O)(=O)Cc2ccccc2)o1,.,.,3.9%,-19.1%,.,.
COc1cc(CC(=O)OCC(=O)N2CC(=O)Nc3ccccc32)cc(OC)c1OC,-10.7,18.9%,-1.2%,-5.2%,28.4%,0.0
Cc1c(NC(=O)CC2NC(=O)NC2=O)c(=O)n(-c2ccccc2)n1C (centres undefined),.,.,-5.1%,18.3%,.,.
O=C(C1CCN(Cc2ccc(F)cc2)CC1)N(CCc1ccccc1)Cc1ccccc1,-7.9,16.4µM*,7.7%,-28.3%,23.1µM*,-89.1*
Cc1cn(-c2cccnc2)c(C)c1CNC[C@H]1O[C@@H](n2cnc3c(N)ncnc32)[C@H](O)[C@@H]1O,22.4,9.2µM*,2.6%,17.9%,18.4µM*,27.6
CC(C)(C)C(=O)Nc1ccc(Sc2ccc([N+](=O)[O-])cc2)cc1,2.4,7.31µM*,7.9%,?,8.2µM*,-9.1
O=C(NCC1CCCO1)/C(=C\c1ccccc1F)NC(=O)c1ccccc1 (centres undefined),7.3,4.1%,10.4%[0.0935 µM],0.8%,19.7%,-12.0
O=C1CCCC=C1[C@H](CCc1ccccc1)OC(=O)c1ccc(Br)cc1,.,.,5.8%[21 µM],.,.,.
Cn1cc([C@@H]2C[C@H]3CN(C4CCCC4)C(=O)[C@]34CCCN24)c(-c2ccccc2)n1,2.3,-26.9%,9.0%,-12.7%,-13.7%,-15.5
O=C(CC1N=C2c3ccccc3N=C(SCc3ccccc3F)N2C1=O)NCc1cccs1 (centres undefined),.,18.4µM*,5.4%,.,?,.
O=C(Cn1cnc2c(oc3ccccc32)c1=O)Nc1ccccc1C(F)(F)F,.,-3.6%,2.6%,.,0.0%,.
Cc1occc1C(=O)N1CCN(C(c2ccccc2)c2ccccc2)CC1,4.8,?,9.3%,-25.0%,?,-14.0
Cc1noc(C)c1C(=O)N1CCC2(CC1)CN(c1cccc(-c3ccccc3)c1)C2,.,20.6µM*,.,.,?,.
Cc1ccc(CNC(=O)C(Cc2ccccc2)NS(=O)(=O)c2cccs2)cc1 (centres undefined),-12.6,-20.5%,2.6%,3.5%,?,0.7
COc1ccccc1-n1cc(CN2CCCC(CO)(Cc3cccc(Cl)c3)C2)cn1 (centres undefined),7.2,23.1µM*,0.0%,-9.7%,?,0.0
O=C(O)COc1ccc(/C=C/C(=O)c2ccc(C3CCCCC3)cc2)cc1,?,18.4µM*,.,?,?,-101.2*
O=C(CNC(=O)c1ccccc1Br)N/N=C/c1ccccc1O,7.6,23.1µM*,7.4%,?,?,132.3
Fc1ccc(F)c(C2=NNC(=Nc3ccccc3F)SC2)c1,7.2,16.4µM*,0.0%,?,?,-8.2
N#Cc1cccc(-c2nc(NCc3cccnc3)c3ccccc3n2)c1,.,-28.9%,.,.,2.2%,.

# Screening results deposited in PubChem BioAssay by National Center for Advancing Translational Sciences (NCATS).
